Sampled rows, rich in hits. Any-hit rate of the full collection: about 6.8%.
KB-3-1 cytotox: KB-3-1 parental cell cytotoxicity; 400,000 compounds, 1.4% hits; AID 1347075; Potency, µM (highest dose often 46.1 µM), usual class: cytotoxic; KB-3-1 viability, CellTiter-Glo ATP luminescence, 72 h; further: on the % scale 0 is the no-effect control and ±100 the full control effect; nearly all actives have a fitted effect of over 60% in size
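Using CellTiter-Glo luminescence, growth of non-resistant KB-3-1 adenocarcinoma cells is assessed 72 h after pin-tool compound addition at 37 °C. Normalized responses across the concentration series yield fitted curves.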
KB-V1 cytotox: kills drug-selected multidrug resistant KB-V1 cells; KB-V1 MDR cells viability, CellTiter-Glo, 72 h; Potency, µM (series often up to 46.1 µM), actives largely listed as cytotoxic; 400,000 compounds, 3.4% hits; further: on the % scale 0 is the no-effect control and ±100 the full control effect; nearly all actives have a fitted effect of over 60% in size
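Compound-treated KB-V1 multidrug-resistant cells, 72 h, 37 degrees C; viability by CellTiter-Glo. Fitted qHTS curves give the values.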
TSG101-PTAP inh: blocks PTAP/TSG101 interaction to inhibit HIV-1 budding; Q99816; Fluorescence polarization, FITC-PTAP peptide / Tsg101 binding; Potency, µM (series often up to 115 µM), for the others: at the top dose activity change, negative = inhibition, most hits filed as inhibitors; 340,000 tested, under 10 active; AID 493005; active means well fitted inhibition curve with a large enough effect in the main read-out, with a control signal flat, not every such curve was filed as active; inconclusive means small, poorly fitted or top-dose-only effect, or effect the other way, or a change in a side signal; inactive means no such curve, though single readings can be large or run the other way; further: % of control where 0% means no effect
Target sequence (Q99816 whole entry, looked up): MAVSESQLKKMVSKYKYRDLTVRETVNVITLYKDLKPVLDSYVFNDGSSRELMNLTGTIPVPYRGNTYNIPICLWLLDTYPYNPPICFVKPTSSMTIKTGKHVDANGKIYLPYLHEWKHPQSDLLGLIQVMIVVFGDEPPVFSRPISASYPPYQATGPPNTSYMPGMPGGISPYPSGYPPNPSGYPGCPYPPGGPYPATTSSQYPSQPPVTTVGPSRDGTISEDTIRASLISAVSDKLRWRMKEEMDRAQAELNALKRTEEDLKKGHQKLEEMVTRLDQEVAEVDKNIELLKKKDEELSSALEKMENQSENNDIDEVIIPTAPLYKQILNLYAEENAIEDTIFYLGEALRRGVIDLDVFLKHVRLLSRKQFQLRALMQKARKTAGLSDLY
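Compounds were pin-transferred onto Tsg101 binding domain (10 uM final) in HEPES pH 7.5 buffer, then FITC-PTAP peptide was added at 50 nM final. After 20 min at RT, polarization reported peptide displacement across a qHTS concentration series.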
PINK1 expr mod: changes PINK1 expression | Potency, µM (top dose mostly 76.6 µM), inactives show top-dose activation (PINK1 increase), hits mostly activators | 410,000 compounds, 0.2% hits | AID 624263 | PINK1 immunofluorescence, high-content cytometry, 24 h; active means well fitted activation curve with a large enough effect; inconclusive means small, poorly fitted or top-dose-only effect; cell line not stated here; further: % of control where 0% means no effect; nearly all actives have a fitted effect of over 65% in size
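A stable cell line was treated with compounds at 5 concentrations for 24 hours, with CCCP as control. PINK1 levels and mitochondrial localization were measured by immunofluorescence with mitochondrial, cell and nuclear markers after fixation, read by laser-scanning cytometry.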
MCF10A rerep: induces DNA re-replication in MCF 10a normal breast cells; MCF 10A DNA re-replication, Hoechst nuclear intensity, 48 h; Potency, µM (highest dose often 46.1 µM), inactives show at the highest dose activity, positive = re-replication, actives largely listed as activators; 350,000 compounds, 2.9% hits; AID 624296; further: % of control where 0% means no effect; nearly all actives have a fitted effect of over 50% in size
SW480 rereplic: DNA re-replication induction in SW480 cells; Potency, µM (doses to about 46.1 µM), without a hit: at the highest dose re-replication activation, hits mostly activators; SW480 DNA re-replication, Hoechst DNA content imaging, 48 h; AID 624297; 340,000 compounds, 1.8% hits; further: % of control where 0% means no effect; nearly all actives have a fitted effect of over 55% in size
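250 cells/well; 23 nL cpd via pin tool; 48 hr, 37 C, 5% CO2; Hoechst 40 min; imager read of total nuclear intensity, ex 405/em 500-530 nm.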
Numbers without * were called inactive; i = inactive; ? = inconclusive; · = no result shown; ! = not active in a repeat; [ ] = another dose, or the depositor's remark. Unless noted, the call rests on the fitted dose curve; in most records, active means well fitted curve in the direction sought with a large enough effect; inconclusive means small, poorly fitted or top-dose-only effect, or another doubt; inactive means no such curve, though single readings can be large; an effect the other way counts as inactive or inconclusive. Potency means the concentration at half of the fitted maximal effect.

SMILES	KB-3-1 cytotox	KB-V1 cytotox	TSG101-PTAP inh	PINK1 expr mod	MCF10A rerep	SW480 rereplic
O=C(c1ccc2c(c1)OCCO2)C1CCN(C(=O)c2ccc(F)cc2)CC1	?	i	-4.8%	7.4%[38.3 µM]	-0.9%	-18.2%
CCN1CCN(c2nc(Nc3cccc(OC)c3)nc(N)c2[N+](=O)[O-])CC1	?	i	-7.6%	7.2%	27.7%	16.4µM*
Cn1c(-c2ccc(F)cc2)cnc1NCc1ccc(C#N)cc1	i	20.6µM*	-9.3%	-3.7%	11.4%	-1.7%
Cc1cccc(Cn2c(CNS(=O)(=O)c3ccc(C(C)C)cc3)nc3cccnc32)c1	·	·	·	1.0%	·	·
CCN(CC)C(=O)CSc1nnc(SC(C)C(=O)NC2CC2)s1 (stereo not drawn)	i	25.9µM*	-7.2%	1.4%	-4.4%	0.0%
Cc1ccc2nc(-c3c[nH]c4ccccc34)c(Nc3ccccc3)n2c1	i	i	·	4.8%	·	·
CN(C)CC1CCCCC1OC(=O)c1ccc(Cl)cc1 (stereo not drawn)	i	?	-0.7%	1.6%	-1.9%	-113.8%
COc1cccc(-c2ncc3ccccn23)c1	i	i	-2.1%	3.4%	-3.1%	2.1%
O=C(CSc1nc2ccccc2c(=O)n1-c1ccccc1)NCc1ccco1	?	13µM*	-2.2%	7.4%	0.9%	-7.6%
O=C(NC(C(=O)N/N=C/c1c2ccccc2cc2ccccc12)c1n[nH]c(=O)c2ccccc12)c1ccccc1 (stereo not drawn)	i	i	-19.2%	2.3%	2.06µM*	8.2µM*
COc1ccccc1NC(=O)CSC1=Nc2ccccc2C2=NC(CCC(=O)NCc3ccco3)C(=O)N12 (stereo not drawn)	i	i	·	-0.3%	·	·
Cc1ccc(S(=O)(=O)N(Cc2ccc(Cl)cc2)c2ccccc2C(=O)NCc2ccco2)cc1	i	18.4µM*	-1.0%	16.9%	?	?
CCOC(=O)c1ccc(NC(=O)CC2C(=O)N(c3ccc(F)cc3)C(=O)N2Cc2ccc(C)cc2)cc1 (stereo not drawn)	i	i	·	3.2%	·	·
C#CCOc1c(Br)cc(C2C(C(=O)OC)=C(C)NC3=C2C(=O)c2ccccc23)cc1OCC (stereo not drawn)	4.61µM*	?	·	3.5%	·	·
Cc1cc(C)c(NC(=O)Cn2c(=O)n(Cc3ccco3)c(=O)c3ccc(C(=O)NC4CCCC4)cc32)c(C)c1	i	i	·	2.8%	·	·
O=C(Nc1ccc2c(c1)OCO2)N1CCN(C/C=C/c2ccccc2)CC1	i	20.6µM*	·	-2.6%[38.3 µM]	15.1%	13.6%
COc1cc(OC)c(/C=C/c2cc3ccccc3c[n+]2C)c(OC)c1	0.92µM*	i	·	11.2µM*	·	·
CCCCNc1ncnc2c1cnn2-c1ccccc1	6.51µM*	?	-1.9%	3.7%	?	6.51µM*
O=C(Nc1cc(C(=O)N2CCN(c3ccccc3)CC2)ccc1Cl)c1cccs1	i	8.2µM*	-3.2%	-0.2%	0.0%	3.1%
O=C(NC1CCCc2ccccc21)C1CCN(S(=O)(=O)c2ccccc2F)CC1 (stereo not drawn)	i	7.31µM*	0.7%	1.5%	2.8%	13.9%
CC(=O)Nc1ccc(-c2ccnc3c2CC(C(=O)Nc2cccc(C(F)(F)F)c2)O3)cc1 (stereo not drawn)	?	23.1µM*	·	0.5%	·	·
Cc1cc2c(n1-c1ccc(C(=O)NCCc3ccc(Cl)cc3)cc1)CCC(C)C2 (stereo not drawn)	i	i	·	-0.5%	·	·
COc1ccc(CCn2c(=N)c(C(=O)NC3CCCC3)cc3c(=O)n4ccccc4nc32)cc1OC	?	i	-0.3%	1.9%	16.4µM*	?
Fc1ccc(-n2cc(CNCCc3ccccn3)c(-c3ccccc3Cl)n2)cc1	?	20.6µM*	-0.5%	9.5%	?	6.0%
CCOC(=O)/C=C/C(=O)Nc1cc(S(=O)(=O)Nc2ccc(OC)cc2)ccc1N1CCOCC1	i	i	-1.2%	1.4%	?	16.4µM*
SMILES	KB-3-1 cytotox	KB-V1 cytotox	TSG101-PTAP inh	PINK1 expr mod	MCF10A rerep	SW480 rereplic
COc1ccc(NS(=O)(=O)c2ccc(N3CCCCC3)c(NC(=O)C(C)NC(N)=O)c2)cc1 (stereo not drawn)	·	·	-1.9%	-0.8%	-6.7%	16.3%
Cn1c(=NC(=O)c2ccc(S(=O)(=O)N3CCCc4ccccc43)cc2)sc2cc(S(C)(=O)=O)ccc21	i	3.66µM*	-1.3%	0.6%	3.6%	0.1%
CCCCN(C=O)c1c(CC)nc2ccc(C(=O)Nc3cc(-c4ccccc4)ccc3OC)cn12	?	23.1µM*	·	0.9%	·	·
CN(c1ccccc1)c1nc(-n2ccnc2)nc(-n2ccnc2)n1	i	?	-3.7%	-0.8%	-0.5%	0.1%
CCOc1ccc(NC(=O)c2cc([N+](=O)[O-])ccc2N2CCOCC2)cc1	i	23.1µM*	-3.3%	7.5%	?	?
O=C(CN1CCC(C(=O)c2ccc(Cl)cc2)CC1)Nc1ccc2c(c1)OCCO2	?	9.2µM*	-3.7%	-0.9%[38.3 µM]	22.2%	-8.5%
COc1ccc(C(=O)Nc2ncc(C)s2)cc1S(=O)(=O)N1CCOCC1	?	?	-4.0%	1.9%	27.2%	-26.7%
Cc1ccc(C(=O)/C=C/c2cn(CN3CCN(C)CC3)c3ccccc23)cc1	i	i	-1.3%	-1.1%[38.3 µM]	18.4µM*	18.4µM*
COc1cc(N)c(C(O)c2nccc3cc(OC)c(OC)cc23)cc1OC (stereo not drawn)	i	i	-2.7%	-0.8%	?	19.7%
CC(=O)Nc1cccc(-c2ccnc3c2CC(C(=O)Nc2ccc4c(c2)OCO4)O3)c1 (stereo not drawn)	5.17µM*	i	·	4.4%	·	·
CCCCCCCCn1c(N2CCN(c3cccc(Cl)c3)CC2)nc2c1c(=O)[nH]c(=O)n2C	i	13µM*	-1.5%	0.6%	?	7.8%
Cc1cnc(NC(=O)Cc2ccc(S(=O)(=O)N3CCOCC3)s2)s1	i	23.1µM*	-6.0%	-2.3%	-1.0%	-5.0%
Cc1ccccc1OCCc1c(C)[nH]c(=S)[nH]c1=O	1.46µM*	1.84µM*	-15.4%	3.0%	?	3.66µM*
COc1ccc(NC(=O)Cn2ccn(Cc3ccccc3)c(=O)c2=O)cc1Cl	·	·	·	0.2%	·	·
COc1cc(/C=N/NC(=O)c2cc(C34CC5CC(CC(C5)C3)C4)[nH]n2)ccc1O	i	i	-0.8%	2.9%	1.3µM*	-0.3%
CCOC(=O)CN(Cc1ccccc1)C(C(=O)NC1CCCCC1)c1ccc(C)cc1 (stereo not drawn)	i	i	·	1.3%	·	·
c1ccc(-c2cc(-c3ccncc3)nc3ccc4ccccc4c23)cc1	i	?	-0.4%	-1.7%	14.6µM*	?
COc1cccc(CN2CCC(n3cc(C(=O)N4CCCCC4)nn3)CC2)c1OC	·	·	·	-1.0%	·	·
COc1ccccc1CNS(=O)(=O)c1ccc2c(c1)NC(=O)C(C)C(=O)N2 (stereo not drawn)	·	·	·	2.8%	·	·
Cc1nn(Cc2c(F)cccc2Cl)c(C)c1NC(=O)C1CC1	i	i	-2.3%	-0.4%	0.5%	0.517µM*
